Laboratory results published in PubChem BioAssay (NCI).
The panel holds about 83,000 compounds, 20% with a hit somewhere; the sample as a whole holds those more often.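 Plates (96-well) were seeded with cells, treated with compound at one concentration, and incubated for 48 hours before percent growth was determined.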 Values without a mark were called inactive. Active and inactive are the calls of the source. How the source made its calls: active means growth percent below 10; inactive means the rest.

Tests used:
Assay in all cases: NCI-60 one-dose screen, 48 h (100 = growth as untreated, 0 = no growth, -100 = all killed)
[1] = test system: NCI-H23 lung; conditions: 10 µM unless noted
[2] = test system: NCI-H226 lung; conditions: 10 µM unless noted
[3] = test system: NCI-H322M lung; conditions: 10 µM unless noted
[4] = test system: NCI-H460 lung; conditions: 10 µM unless noted
[5] = test system: HOP-92 NSCLC; conditions: 10 µM
[6] = test system: NCI-H522 lung; conditions: 10 µM
[7] = test system: A549/ATCC NSCLC; conditions: 10 µM unless noted
[8] = test system: 786-0 renal; conditions: 10 µM unless noted
[9] = test system: COLO 205 colon; conditions: 10 µM unless noted
[10] = test system: DU-145 prostate; conditions: 10 µM unless noted
[11] = test system: K-562 leukemia; conditions: 10 µM unless noted
[12] = test system: MALME-3M melanoma; conditions: 10 µM unless noted
[13] = test system: MDA-MB-231 breast; conditions: 10 µM unless noted
[14] = test system: RXF 393 renal; conditions: 10 µM unless noted
[15] = test system: SF-268 CNS; conditions: 10 µM unless noted
[16] = test system: SF-295 CNS; conditions: 10 µM unless noted
[17] = test system: SF-539 CNS; conditions: 10 µM unless noted
[18] = test system: UACC-257 melanoma; conditions: 10 µM unless noted
[19] = test system: M14 melanoma; conditions: 10 µM unless noted

Row | SMILES | growth [1] | growth [2] | growth [3] | growth [4] | growth [5] | growth [6] | growth [7] [%] | growth [8] | growth [9] [%] | growth [10] | growth [11] | growth [12] | growth [13] | growth [14] | growth [15] | growth [16] | growth [17] | growth [18] [%] | growth [19]
1 | CC1Cc2cc(F)ccc2-n2cccc21 (configuration not stated) | 98.5% | 154% | 100% | 98.7% | 73.8% | 101% | 104 | 111% | 94.6 | 106% | 108% | 101% | 94% | 136% | 110% | 104% | 101% | 101 | 111%
2 | CCn1cc(C(=O)O)c(=O)c2cc(F)c(N3CCN(S(=O)(=O)c4ccc(Cl)cc4)CC3)cc21 | -7.07% (active) | 60.1% | 45.9% | 5.92% (active) | -4.17% (active) | 8.39% (active) | 14.6 | 23.7% | 12.1 | 31.7% | 21.4% | 23.8% | 41.1% | 13.4% | 22.7% | 3.94% (active) | 21.7% | 29 | 18.9%
3 | C=C(NC(=O)[C@H](C(C)C)N(C)c1cccc2[nH]ccc12)C(=O)OC | 99.8% | 97.5% | 100% | 103% | 99.5% | 87.3% | 96.5 | 95.9% | 132 | 100% | 89.4% | 92.8% | 109% | 106% | 101% | 101% | 117% | 96.9 | 94.9%
4 | Clc1ccc(N/N=C(/c2ccccc2)c2ccccn2)nc1 | 29.7% | 27.1% | 39.8% | 28.8% | 51% | 60.8% | 32 | 37.6% | 25 | 42% | 15.5% | 50.5% | 30.7% | 74.6% | 37.8% | 41.2% | 41.3% | 13.4 | 28.9%
5 | O=C(/C=C/c1cccc(O)c1)c1cccc(-n2cc(-c3ccc(Cl)cc3)[nH]c2=O)c1 | -19.5% (active) | -48.7% (active) | -0.035% (active) | -4.62% (active) | -35.6% (active) | -48.6% (active) | 28.3 | -74.7% (active) | 42.1 | -69.8% (active) | -18.4% (active) | -36% (active) | -17.3% (active) | -61.1% (active) | -68.3% (active) | 4.32% (active) | -89.7% (active) | 22.1 | -13% (active)
6 | OCC(O)C(O)CC1SCCS1 (configuration not stated) | 97.3% | 91.9% | 109% | 108% | 104% | 96.6% | 101 | 96% | 106 | 108% | 83% | 101% | 114% | 102% | 99.4% | 104% | 103% | 105 | 97.9%
7 | NNC(=O)CNc1ccc2ccccc2c1 | 101% | 109% | 115% | 113% | 70.4% | 98.5% | 115 | 105% | 109 | 95.8% | 86.8% | 98.9% | 104% | -7.3% (active) | 120% | 118% | 95.4% | 105 | -100% (active)
8 | CCOC(=O)c1c2c(cn1Cc1ccccc1)-c1oncc1CC2 | 106% | 79.4% | 92.8% | 112% | 61.8% | 99% | 95.1 | 83.9% | 123 | 107% | 101% | 114% | 90.6% | 93.3% | 83.6% | 98.5% | 86% | 112 | 111%
